{
  "source": "the supplement of paper PMC13380429",
  "system": "Vero E6 infected with SARS-CoV-2",
  "assay": "inhibition of SARS-CoV-2 cytopathic effect; higher = more antiviral protection, active = above 15",
  "conditions": "48 h",
  "note": "Values without a mark were called inactive.",
  "data": [
    {"compound": "CCCCCC(C)N", "note": "(stereo not given) [tuaminoheptane]", "values": [
      {"measurement": "inhibition of SARS-CoV-2 cytopathic effect", "setting": "1 nM", "result": 1.21, "unit": "%"},
      {"measurement": "inhibition of SARS-CoV-2 cytopathic effect", "setting": "8.33 nM", "result": 1.95, "unit": "%"},
      {"measurement": "inhibition of SARS-CoV-2 cytopathic effect", "setting": "100 nM", "result": 0.51, "unit": "%"},
      {"measurement": "inhibition of SARS-CoV-2 cytopathic effect", "setting": "833.33 nM", "result": 3.02, "unit": "%"},
      {"measurement": "inhibition of SARS-CoV-2 cytopathic effect", "setting": "10000 nM", "result": 1.11, "unit": "%"}
    ]},
    {"compound": "COc1cccc(-c2cc(F)ccc2[C@H]2Cc3nc(N)nc(C)c3C(=O)N2)n1", "values": [
      {"measurement": "inhibition of SARS-CoV-2 cytopathic effect", "setting": "1 nM", "result": -0.35, "unit": "%"},
      {"measurement": "inhibition of SARS-CoV-2 cytopathic effect", "setting": "8.33 nM", "result": 0.26, "unit": "%"},
      {"measurement": "inhibition of SARS-CoV-2 cytopathic effect", "setting": "100 nM", "result": -1.38, "unit": "%"},
      {"measurement": "inhibition of SARS-CoV-2 cytopathic effect", "setting": "833.33 nM", "result": -0.51, "unit": "%"},
      {"measurement": "inhibition of SARS-CoV-2 cytopathic effect", "setting": "10000 nM", "result": -10.9, "unit": "%"}
    ]},
    {"compound": "CCCOc1ccc(S(=O)(=O)N2CCN(CCO)CC2)cc1-c1nc2c(CCC)cn(CC)c2c(=O)[nH]1", "note": "[mirodenafil]", "values": [
      {"measurement": "inhibition of SARS-CoV-2 cytopathic effect", "setting": "1 nM", "result": -1.57, "unit": "%"},
      {"measurement": "inhibition of SARS-CoV-2 cytopathic effect", "setting": "8.33 nM", "result": 0.66, "unit": "%"},
      {"measurement": "inhibition of SARS-CoV-2 cytopathic effect", "setting": "100 nM", "result": -2.49, "unit": "%"},
      {"measurement": "inhibition of SARS-CoV-2 cytopathic effect", "setting": "833.33 nM", "result": -3.18, "unit": "%"},
      {"measurement": "inhibition of SARS-CoV-2 cytopathic effect", "setting": "10000 nM", "result": -6.03, "unit": "%"}
    ]},
    {"compound": "O=C(O)COc1cccc(-c2ocnc2-c2nc(-c3ccccc3)c(-c3ccccc3)o2)c1", "values": [
      {"measurement": "inhibition of SARS-CoV-2 cytopathic effect", "setting": "1 nM", "result": -0.58, "unit": "%"},
      {"measurement": "inhibition of SARS-CoV-2 cytopathic effect", "setting": "8.33 nM", "result": 0.52, "unit": "%"},
      {"measurement": "inhibition of SARS-CoV-2 cytopathic effect", "setting": "100 nM", "result": 0.7, "unit": "%"},
      {"measurement": "inhibition of SARS-CoV-2 cytopathic effect", "setting": "833.33 nM", "result": 0, "unit": "%"},
      {"measurement": "inhibition of SARS-CoV-2 cytopathic effect", "setting": "10000 nM", "result": 3.01, "unit": "%"}
    ]},
    {"compound": "CCCCCCCCCCCCCCCC(=O)OC[C@H](COP(=O)([O-])OCC[N+](C)(C)C)OC(=O)CCCCCCCCCCCCCCC", "note": "[colfosceril-palmitate]", "values": [
      {"measurement": "inhibition of SARS-CoV-2 cytopathic effect", "setting": "1 nM", "result": -7.11, "unit": "%"},
      {"measurement": "inhibition of SARS-CoV-2 cytopathic effect", "setting": "8.33 nM", "result": -7.33, "unit": "%"},
      {"measurement": "inhibition of SARS-CoV-2 cytopathic effect", "setting": "100 nM", "result": -5.95, "unit": "%"},
      {"measurement": "inhibition of SARS-CoV-2 cytopathic effect", "setting": "833.33 nM", "result": -6.54, "unit": "%"},
      {"measurement": "inhibition of SARS-CoV-2 cytopathic effect", "setting": "10000 nM", "result": -9.82, "unit": "%"}
    ]},
    {"compound": "O=C1NC(O)CCN1[C@@H]1O[C@H](CO)[C@@H](O)[C@H]1O", "note": "(stereo not given in full) [tetrahydrouridine]", "values": [
      {"measurement": "inhibition of SARS-CoV-2 cytopathic effect", "setting": "1 nM", "result": 2.54, "unit": "%"},
      {"measurement": "inhibition of SARS-CoV-2 cytopathic effect", "setting": "8.33 nM", "result": 1.19, "unit": "%"},
      {"measurement": "inhibition of SARS-CoV-2 cytopathic effect", "setting": "100 nM", "result": 0.47, "unit": "%"},
      {"measurement": "inhibition of SARS-CoV-2 cytopathic effect", "setting": "833.33 nM", "result": -0.67, "unit": "%"},
      {"measurement": "inhibition of SARS-CoV-2 cytopathic effect", "setting": "10000 nM", "result": -0.83, "unit": "%"}
    ]},
    {"compound": "Nc1ccc(S(N)(=O)=O)cc1", "note": "[sulfanilamide]", "values": [
      {"measurement": "inhibition of SARS-CoV-2 cytopathic effect", "setting": "1 nM", "result": -4.21, "unit": "%"},
      {"measurement": "inhibition of SARS-CoV-2 cytopathic effect", "setting": "8.33 nM", "result": -0.69, "unit": "%"},
      {"measurement": "inhibition of SARS-CoV-2 cytopathic effect", "setting": "100 nM", "result": 4.19, "unit": "%"},
      {"measurement": "inhibition of SARS-CoV-2 cytopathic effect", "setting": "833.33 nM", "result": 2.93, "unit": "%"},
      {"measurement": "inhibition of SARS-CoV-2 cytopathic effect", "setting": "10000 nM", "result": 1.32, "unit": "%"}
    ]},
    {"compound": "CCCN(CC1CC1)c1nc(C)nc(Nc2c(Cl)cc(Cl)cc2Cl)c1Cl", "values": [
      {"measurement": "inhibition of SARS-CoV-2 cytopathic effect", "setting": "1 nM", "result": 4.5, "unit": "%"},
      {"measurement": "inhibition of SARS-CoV-2 cytopathic effect", "setting": "8.33 nM", "result": 2.92, "unit": "%"},
      {"measurement": "inhibition of SARS-CoV-2 cytopathic effect", "setting": "100 nM", "result": 1.63, "unit": "%"},
      {"measurement": "inhibition of SARS-CoV-2 cytopathic effect", "setting": "833.33 nM", "result": 0.09, "unit": "%"},
      {"measurement": "inhibition of SARS-CoV-2 cytopathic effect", "setting": "10000 nM", "result": 1.2, "unit": "%"}
    ]},
    {"compound": "CCOC(=O)[C@H](CCc1ccccc1)N[C@@H](C)C(=O)N(CC(=O)O)C1Cc2ccccc2C1", "note": "[delapril]", "values": [
      {"measurement": "inhibition of SARS-CoV-2 cytopathic effect", "setting": "1 nM", "result": -1.82, "unit": "%"},
      {"measurement": "inhibition of SARS-CoV-2 cytopathic effect", "setting": "8.33 nM", "result": 0.71, "unit": "%"},
      {"measurement": "inhibition of SARS-CoV-2 cytopathic effect", "setting": "100 nM", "result": 2.57, "unit": "%"},
      {"measurement": "inhibition of SARS-CoV-2 cytopathic effect", "setting": "833.33 nM", "result": 2.28, "unit": "%"},
      {"measurement": "inhibition of SARS-CoV-2 cytopathic effect", "setting": "10000 nM", "result": -1.55, "unit": "%"}
    ]},
    {"compound": "Clc1ccccc1CNC[C@H]1CC[C@H](CNCc2ccccc2Cl)CC1", "values": [
      {"measurement": "inhibition of SARS-CoV-2 cytopathic effect", "setting": "1 nM", "result": -1.74, "unit": "%"},
      {"measurement": "inhibition of SARS-CoV-2 cytopathic effect", "setting": "8.33 nM", "result": -2.28, "unit": "%"},
      {"measurement": "inhibition of SARS-CoV-2 cytopathic effect", "setting": "100 nM", "result": -1.13, "unit": "%"},
      {"measurement": "inhibition of SARS-CoV-2 cytopathic effect", "setting": "833.33 nM", "result": -3.17, "unit": "%"},
      {"measurement": "inhibition of SARS-CoV-2 cytopathic effect", "setting": "10000 nM", "result": "16.4% (active)"}
    ]},
    {"compound": "CCCCCCCCCCCCCCCCCCCCCCCCCCCCO", "note": "[1-octacosanol]", "values": [
      {"measurement": "inhibition of SARS-CoV-2 cytopathic effect", "setting": "1 nM", "result": 1.47, "unit": "%"},
      {"measurement": "inhibition of SARS-CoV-2 cytopathic effect", "setting": "8.33 nM", "result": 3.47, "unit": "%"},
      {"measurement": "inhibition of SARS-CoV-2 cytopathic effect", "setting": "100 nM", "result": 4.36, "unit": "%"},
      {"measurement": "inhibition of SARS-CoV-2 cytopathic effect", "setting": "833.33 nM", "result": -0.37, "unit": "%"},
      {"measurement": "inhibition of SARS-CoV-2 cytopathic effect", "setting": "10000 nM", "result": 1.08, "unit": "%"}
    ]}
  ]
}
